Source: PubChem BioAssay (EPA / NIEHS)
Results filed as inconclusive are left out. Active and inactive are the calls of the source. How the source made its calls, unless noted: active means hit-call score of the fitted dose curve at least 0.9, where 1 is the maximum; inconclusive means response in the unintended direction; inactive means score below 0.9.

Legend:
[1] = ATG_TCF_b_cat_CIS: Attagene CIS-FACTORIAL HepG2 Assay for human T-Cell-Factor with beta-catenin (TCF/b-cat) (AID 2282965; active means hit-call score of the fitted dose curve at least 0.9, where 1 is the maximum; inactive means score below 0.9); details: HepG2 TCF/beta-catenin cis-reporter transcription, actives raise or lower the signal
Summary of the method: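 Cells of the HepG2 line carry transiently transfected reporter units whose promoters respond to endogenous factors. Twenty-four hours post-dosing, reporter mRNA induction is measured by fluorescent RT-PCR and capillary electrophoresis, with DMSO as baseline.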

[2] = ATG_TAL_CIS: Attagene CIS-FACTORIAL HepG2 Assay for human TAL Basal Promoter (AID 2282966; active means hit-call score of the fitted dose curve at least 0.9, where 1 is the maximum; inactive means score below 0.9;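 further: background control endpoint measuring basal TAL promoter reporter mRNA not a specific factor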); details: HepG2 Attagene cis-factorial TAL promoter reporter; actives raise or lower the signal
Summary of the method: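 HepG2 cells were transiently transfected with promoter-driven multiplexed reporter units and dosed for 24 h. Reporter mRNA was measured by RT-PCR with capillary electrophoresis fluorescence; bidirectional fits used DMSO as baseline, serving as a background control.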

[3] = ATG_VDRE_CIS: Attagene CIS-FACTORIAL HepG2 Assay for human Vitamin D Receptor Element (VDRE) (AID 2282968; active means hit-call score of the fitted dose curve at least 0.9, where 1 is the maximum; inactive means score below 0.9); details: HepG2 VDRE cis-reporter transcription, actives raise or lower the signal
Summary of the method: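 Transiently transfected HepG2 cells carrying cis-regulated reporter transcription units were exposed for 24 h. Reporter mRNA was measured by RT-PCR with fluorescent labelling and capillary electrophoresis, and fitted in both directions against DMSO.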

[4] = target: X-box-binding protein 1 (Homo sapiens) (UniProt P17861); experiment: ATG_Xbp1_CIS: Attagene CIS-FACTORIAL HepG2 Assay for human X-box Binding Protein 1 (XBP1) (AID 2282972; active means hit-call score of the fitted dose curve at least 0.9, where 1 is the maximum; inactive means score below 0.9); details: HepG2 XBP1 cis-element reporter, Attagene multiplex; actives raise or lower the signal
Chain of X-box-binding protein 1 (Homo sapiens) (P17861 whole entry, looked up, the tested form may be a part): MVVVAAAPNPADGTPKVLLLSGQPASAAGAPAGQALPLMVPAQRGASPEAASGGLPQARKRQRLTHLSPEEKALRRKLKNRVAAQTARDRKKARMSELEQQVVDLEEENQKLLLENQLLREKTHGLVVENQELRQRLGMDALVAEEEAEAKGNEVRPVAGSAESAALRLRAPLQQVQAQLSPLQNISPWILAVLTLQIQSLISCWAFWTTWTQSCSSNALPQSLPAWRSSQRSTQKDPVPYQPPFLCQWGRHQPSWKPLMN
Summary of the method: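 Fluorescence-labelled cDNA fragments from reporter transcripts, separated by capillary electrophoresis, give the signal. Source: HepG2 cells transfected with promoter-driven reporter units, harvested 24 h post-dose. DMSO served as reference for bidirectional curve fitting.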

[5] = ATG_M_19_TRANS: Attagene TRANS-FACTORIAL HepG2 Assay for M19 Transcription Factor (Internal Marker) (AID 2282974); details: HepG2 Attagene TRANS-FACTORIAL M19 internal marker reporter
Summary of the method: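 Using RT-PCR and capillary electrophoresis, reporter mRNA from transiently transfected human HepG2 cells was quantified following 24 h exposure; activity was fitted in the positive direction against DMSO.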

[6] = ATG_GAL4_TRANS: Attagene TRANS-FACTORIAL HepG2 Assay for GAL4 (Internal Marker) (AID 2282976); details: HepG2 Attagene TRANS GAL4 internal marker reporter
Summary of the method: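 HepG2 cells transiently transfected with multiplexed GAL4-UAS reporter constructs were dosed for 24 h. Reporter mRNA was measured by RT-PCR, 6-FAM primer extension, HpaI digestion and capillary electrophoresis, and gain of signal was fitted relative to DMSO.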

[7] = target: Glucocorticoid receptor (Homo sapiens) (UniProt P04150); experiment: ATG_GR_TRANS: Attagene TRANS-FACTORIAL HepG2 Assay for human Glucocorticoid Receptor (GR) (AID 2282978); details: HepG2 Attagene TRANS GR reporter, mRNA transcription;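 further: activators score as hits since higher reporter transcript over DMSO is fitted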
Chain of Glucocorticoid receptor (Homo sapiens) (P04150 whole entry, looked up, the tested form may be a part): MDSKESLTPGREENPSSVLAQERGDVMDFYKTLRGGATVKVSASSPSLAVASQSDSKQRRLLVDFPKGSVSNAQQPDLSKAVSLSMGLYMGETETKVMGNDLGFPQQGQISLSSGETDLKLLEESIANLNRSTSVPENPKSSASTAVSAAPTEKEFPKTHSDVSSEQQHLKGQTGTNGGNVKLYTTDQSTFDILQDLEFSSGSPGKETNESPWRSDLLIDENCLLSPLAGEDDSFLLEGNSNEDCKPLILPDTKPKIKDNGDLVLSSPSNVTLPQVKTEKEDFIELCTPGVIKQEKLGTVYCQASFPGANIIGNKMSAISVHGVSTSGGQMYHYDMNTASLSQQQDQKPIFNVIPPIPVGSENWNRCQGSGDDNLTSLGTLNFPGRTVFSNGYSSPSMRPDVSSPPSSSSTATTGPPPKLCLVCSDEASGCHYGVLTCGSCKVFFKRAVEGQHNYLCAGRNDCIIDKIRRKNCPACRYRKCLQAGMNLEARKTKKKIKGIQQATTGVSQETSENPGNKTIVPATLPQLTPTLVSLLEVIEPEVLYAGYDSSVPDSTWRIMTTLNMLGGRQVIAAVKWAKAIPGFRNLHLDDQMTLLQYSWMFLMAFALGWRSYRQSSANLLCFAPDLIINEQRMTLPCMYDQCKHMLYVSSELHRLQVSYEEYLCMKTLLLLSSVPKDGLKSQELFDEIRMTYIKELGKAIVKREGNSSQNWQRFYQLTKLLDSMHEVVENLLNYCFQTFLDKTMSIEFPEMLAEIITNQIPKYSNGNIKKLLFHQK
Summary of the method: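 Exogenous NR-GAL4 fusion activity was assessed through induced GAL4-UAS reporter transcripts in transfected human HepG2 cells, quantified after 24 h by RT-PCR and fluorescent capillary electrophoresis with DMSO as baseline.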

[8] = target: Oxysterols receptor LXR-alpha (Homo sapiens) (UniProt Q13133); experiment: ATG_LXRa_TRANS: Attagene TRANS-FACTORIAL HepG2 Assay for human Liver X Receptor alpha (LXRa) (AID 2282980); details: HepG2 Attagene TRANS reporter, LXRa transactivation
Chain of Oxysterols receptor LXR-alpha (Homo sapiens) (Q13133 whole entry, looked up, the tested form may be a part): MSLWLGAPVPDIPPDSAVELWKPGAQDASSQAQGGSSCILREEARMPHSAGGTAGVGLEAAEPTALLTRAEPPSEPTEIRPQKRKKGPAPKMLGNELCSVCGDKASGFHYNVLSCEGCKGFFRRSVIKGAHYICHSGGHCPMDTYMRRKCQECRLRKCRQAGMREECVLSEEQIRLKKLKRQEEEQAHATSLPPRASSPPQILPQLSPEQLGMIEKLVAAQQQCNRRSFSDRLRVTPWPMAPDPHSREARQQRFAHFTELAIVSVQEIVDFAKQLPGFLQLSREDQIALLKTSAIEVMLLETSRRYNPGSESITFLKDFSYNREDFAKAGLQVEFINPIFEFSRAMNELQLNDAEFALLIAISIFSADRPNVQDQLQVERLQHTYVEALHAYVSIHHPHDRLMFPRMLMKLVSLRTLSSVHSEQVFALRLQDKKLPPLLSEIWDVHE
Summary of the method: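 HepG2 cells were transiently transfected with multiplexed reporter units driven by chimeric LXRa–GAL4 fusion proteins, then dosed for 24 h. Reporter mRNA was quantified by RT-PCR, fluorescent labelling and capillary electrophoresis; gain of signal fitted against DMSO baseline.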

[9] = target: Hepatocyte nuclear factor 4-alpha (Homo sapiens) (UniProt P41235); experiment: ATG_HNF4a_TRANS: Attagene TRANS-FACTORIAL HepG2 Assay for human Hepatocyte Nuclear Factor 4 alpha (HNF4a) (AID 2282982); details: HepG2 HNF4a transactivation reporter, mRNA readout
Chain of Hepatocyte nuclear factor 4-alpha (Homo sapiens) (P41235 whole entry, looked up, the tested form may be a part): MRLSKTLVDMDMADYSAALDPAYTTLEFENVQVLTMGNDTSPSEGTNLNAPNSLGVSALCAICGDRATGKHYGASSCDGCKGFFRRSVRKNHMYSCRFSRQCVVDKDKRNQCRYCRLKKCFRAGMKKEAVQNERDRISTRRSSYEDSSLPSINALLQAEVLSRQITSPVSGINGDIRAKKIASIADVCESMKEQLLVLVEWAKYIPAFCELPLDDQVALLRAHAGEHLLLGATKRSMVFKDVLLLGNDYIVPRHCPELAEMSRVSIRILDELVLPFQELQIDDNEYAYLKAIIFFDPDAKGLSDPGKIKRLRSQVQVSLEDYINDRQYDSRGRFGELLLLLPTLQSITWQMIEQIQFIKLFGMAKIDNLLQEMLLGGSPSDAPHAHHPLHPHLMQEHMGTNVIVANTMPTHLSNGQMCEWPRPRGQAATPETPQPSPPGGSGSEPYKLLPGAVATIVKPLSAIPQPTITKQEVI
Summary of the method: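 HepG2 cells transiently transfected with HNF4a-Gal4 chimera and GAL4-UAS reporter units, dosed for 24 h. Reporter mRNA measured by RT-PCR, fluorescent primer extension and capillary electrophoresis; gain-of-signal fitted relative to DMSO.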

[10] = ATG_M_32_TRANS: Attagene TRANS-FACTORIAL HepG2 Assay for M32 Transcription Factor (Internal Marker) (AID 2282984); details: HepG2 Attagene TRANS M32 internal marker reporter
Summary of the method: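 HepG2 cells transiently transfected with GAL4-UAS reporter units, dosed for 24 hours. Reporter mRNA quantified by RT-PCR, 6-FAM labelling, HpaI digestion and capillary electrophoresis; internal-marker signal fitted upward relative to DMSO.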

[11] = target: Transcriptional activator Myb (Homo sapiens) (UniProt P10242); experiment: ATG_Myb_CIS: Attagene CIS-FACTORIAL HepG2 Assay for human Myeloblastosis (Myb) Proto-Oncogene Transcription Factor (AID 2282986; active means hit-call score of the fitted dose curve at least 0.9, where 1 is the maximum; inactive means score below 0.9); details: HepG2 Attagene CIS-FACTORIAL Myb reporter transcription; actives raise or lower the signal
Chain of Transcriptional activator Myb (Homo sapiens) (P10242 whole entry, looked up): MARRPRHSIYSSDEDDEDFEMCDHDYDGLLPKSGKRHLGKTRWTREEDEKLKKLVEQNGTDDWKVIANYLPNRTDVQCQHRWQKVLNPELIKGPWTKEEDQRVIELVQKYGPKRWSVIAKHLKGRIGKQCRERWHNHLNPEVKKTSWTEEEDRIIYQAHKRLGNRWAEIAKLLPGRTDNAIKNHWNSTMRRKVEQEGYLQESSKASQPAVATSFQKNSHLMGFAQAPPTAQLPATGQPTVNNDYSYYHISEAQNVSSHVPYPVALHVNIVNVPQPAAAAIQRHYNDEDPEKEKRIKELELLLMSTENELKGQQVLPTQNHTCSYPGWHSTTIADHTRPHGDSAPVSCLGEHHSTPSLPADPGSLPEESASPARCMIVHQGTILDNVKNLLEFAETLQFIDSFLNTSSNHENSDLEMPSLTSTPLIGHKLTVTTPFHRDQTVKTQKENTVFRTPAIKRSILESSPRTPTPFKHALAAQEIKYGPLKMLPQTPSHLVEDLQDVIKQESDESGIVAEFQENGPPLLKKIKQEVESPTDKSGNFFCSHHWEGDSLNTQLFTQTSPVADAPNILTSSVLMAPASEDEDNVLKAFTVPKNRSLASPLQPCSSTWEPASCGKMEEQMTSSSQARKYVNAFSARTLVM
Summary of the method: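 In this HepG2 transient-transfection format, cis-regulated reporter mRNA is quantified 24 h post-dosing by RT-PCR with capillary electrophoresis, fitted bidirectionally to DMSO baseline.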

[12] = target: Estrogen receptor (Homo sapiens) (UniProt P03372); experiment: ATG_ERa_TRANS: Attagene TRANS-FACTORIAL HepG2 Assay for human Estrogen Receptor alpha (ERa) (AID 2282970); details: HepG2 Attagene TRANS ERa GAL4 reporter, mRNA
Chain of Estrogen receptor (Homo sapiens) (P03372 whole entry, looked up, the tested form may be a part): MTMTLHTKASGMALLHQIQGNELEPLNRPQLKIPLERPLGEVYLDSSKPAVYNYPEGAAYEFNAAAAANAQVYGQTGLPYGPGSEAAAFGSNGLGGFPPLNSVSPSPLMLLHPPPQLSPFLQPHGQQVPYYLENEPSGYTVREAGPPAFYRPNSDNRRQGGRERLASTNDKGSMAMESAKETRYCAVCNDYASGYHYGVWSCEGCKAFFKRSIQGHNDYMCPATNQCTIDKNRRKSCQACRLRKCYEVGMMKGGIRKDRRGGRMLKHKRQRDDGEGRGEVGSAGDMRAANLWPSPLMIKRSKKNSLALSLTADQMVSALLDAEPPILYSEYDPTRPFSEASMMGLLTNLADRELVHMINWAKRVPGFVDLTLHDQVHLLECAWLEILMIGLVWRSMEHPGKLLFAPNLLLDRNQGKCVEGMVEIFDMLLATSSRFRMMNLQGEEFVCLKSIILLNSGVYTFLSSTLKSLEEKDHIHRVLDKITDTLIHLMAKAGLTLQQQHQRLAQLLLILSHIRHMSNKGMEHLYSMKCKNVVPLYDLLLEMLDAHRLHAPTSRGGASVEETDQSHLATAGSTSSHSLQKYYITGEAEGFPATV
Summary of the method: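 HepG2 cells transiently transfected with multiplexed GAL4-UAS reporter units; ERa activity read via exogenous chimeric NR-Gal4 protein. After 24 hour compound exposure, reporter mRNA measured by RT-PCR with 6-FAM labelling and capillary electrophoresis; gain-of-signal fitted relative to DMSO.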

[13] = target: Bile acid receptor (Homo sapiens) (UniProt Q96RI1); experiment: ATG_FXR_TRANS: Attagene TRANS-FACTORIAL HepG2 Assay for Farnesoid X Receptor (FXR) (AID 2282979); details: HepG2 Attagene TRANS FXR-GAL4 reporter transcription;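 further: hits raise reporter mRNA above DMSO so AC50 marks FXR activation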
Chain of Bile acid receptor (Homo sapiens) (Q96RI1 whole entry, looked up, the tested form may be a part): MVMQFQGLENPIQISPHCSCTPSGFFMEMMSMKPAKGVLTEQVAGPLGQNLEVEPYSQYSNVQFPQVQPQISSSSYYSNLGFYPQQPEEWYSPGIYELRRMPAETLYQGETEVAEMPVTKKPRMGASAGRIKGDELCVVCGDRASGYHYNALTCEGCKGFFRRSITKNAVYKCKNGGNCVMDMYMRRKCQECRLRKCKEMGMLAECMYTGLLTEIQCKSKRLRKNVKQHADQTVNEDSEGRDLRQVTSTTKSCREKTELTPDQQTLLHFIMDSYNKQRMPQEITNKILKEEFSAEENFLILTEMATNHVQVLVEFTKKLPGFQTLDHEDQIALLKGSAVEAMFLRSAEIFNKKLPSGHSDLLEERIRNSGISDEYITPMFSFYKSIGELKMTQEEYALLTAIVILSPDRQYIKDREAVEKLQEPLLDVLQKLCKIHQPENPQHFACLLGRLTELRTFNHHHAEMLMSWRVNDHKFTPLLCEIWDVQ
Summary of the method: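 HepG2 cells transiently transfected with reporter constructs in which a chimeric FXR-GAL4 protein drives a GAL4-UAS reporter; 24 h compound exposure. Reporter mRNA measured by RT-PCR, FAM labelling, HpaI digestion and capillary electrophoresis; gain-of-signal versus DMSO.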

[14] = target: Oxysterols receptor LXR-beta (Homo sapiens) (UniProt P55055); experiment: ATG_LXRb_TRANS: Attagene TRANS-FACTORIAL HepG2 Assay for human Liver X Receptor beta (LXRb) (AID 2282981); details: HepG2 Attagene TRANS GAL4-LXRb reporter, mRNA
Chain of Oxysterols receptor LXR-beta (Homo sapiens) (P55055 whole entry, looked up, the tested form may be a part): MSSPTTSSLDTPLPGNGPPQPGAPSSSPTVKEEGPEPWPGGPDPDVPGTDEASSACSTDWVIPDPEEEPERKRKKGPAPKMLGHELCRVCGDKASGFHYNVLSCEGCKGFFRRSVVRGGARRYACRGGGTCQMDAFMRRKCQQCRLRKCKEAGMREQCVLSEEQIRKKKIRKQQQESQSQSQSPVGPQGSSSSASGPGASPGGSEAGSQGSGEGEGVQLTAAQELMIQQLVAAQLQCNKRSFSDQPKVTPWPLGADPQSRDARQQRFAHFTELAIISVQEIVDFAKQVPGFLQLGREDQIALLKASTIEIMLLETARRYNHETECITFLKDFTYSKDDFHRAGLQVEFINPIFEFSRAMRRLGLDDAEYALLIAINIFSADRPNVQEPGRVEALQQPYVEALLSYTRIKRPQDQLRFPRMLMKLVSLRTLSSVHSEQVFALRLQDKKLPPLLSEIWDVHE
Summary of the method: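 HepG2 cells transiently transfected with GAL4-UAS reporter units for chimeric NR-Gal4 proteins, dosed for 24 h. Reporter transcripts measured by RT-PCR and capillary electrophoresis; gain-of-signal fitting relative to DMSO.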

[15] = target: Nuclear receptor subfamily 4 group A member 2 (Homo sapiens) (UniProt P43354); experiment: ATG_NURR1_TRANS: Attagene TRANS-FACTORIAL HepG2 Assay for human Nuclear Receptor Related Protein 1 (NURR1) (AID 2282985); details: HepG2 Attagene TRANS reporter, mRNA readout
Chain of Nuclear receptor subfamily 4 group A member 2 (Homo sapiens) (P43354 whole entry, looked up, the tested form may be a part): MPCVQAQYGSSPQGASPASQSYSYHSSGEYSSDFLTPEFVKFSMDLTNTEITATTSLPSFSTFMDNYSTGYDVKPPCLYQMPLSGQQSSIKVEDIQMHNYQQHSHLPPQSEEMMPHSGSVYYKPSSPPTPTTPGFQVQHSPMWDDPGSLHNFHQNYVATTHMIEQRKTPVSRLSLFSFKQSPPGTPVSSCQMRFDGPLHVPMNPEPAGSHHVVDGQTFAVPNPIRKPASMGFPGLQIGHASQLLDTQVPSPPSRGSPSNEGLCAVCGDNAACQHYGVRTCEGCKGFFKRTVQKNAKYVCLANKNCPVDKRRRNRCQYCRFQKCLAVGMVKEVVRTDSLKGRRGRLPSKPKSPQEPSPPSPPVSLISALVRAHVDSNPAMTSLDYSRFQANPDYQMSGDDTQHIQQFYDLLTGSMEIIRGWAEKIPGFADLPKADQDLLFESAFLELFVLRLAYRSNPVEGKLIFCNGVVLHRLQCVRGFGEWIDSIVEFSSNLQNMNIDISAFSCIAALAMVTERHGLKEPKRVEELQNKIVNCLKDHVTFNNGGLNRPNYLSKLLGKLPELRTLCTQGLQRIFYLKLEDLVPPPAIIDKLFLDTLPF
Summary of the method: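 HepG2 cells transiently transfected with NURR1-Gal4 chimera and GAL4-UAS reporter units; after 24 hr compound exposure, reporter mRNA quantified by RT-PCR and capillary electrophoresis; gain of signal fitted against DMSO.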

[16] = ATG_TGFb_CIS: Attagene CIS-FACTORIAL HepG2 Assay for human Transforming Growth Factor (TGF) (AID 2282967; active means hit-call score of the fitted dose curve at least 0.9, where 1 is the maximum; inactive means score below 0.9); details: HepG2 Attagene CIS TGFb reporter, mRNA transcription; actives raise or lower the signal
Summary of the method: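 Multiplexed cis-reporter HepG2 system, 24 h treatment; mRNA induction read by fluorescence after RT-PCR and CE; DMSO negative control, bidirectional curve fitting.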

[17] = ATG_M_06_TRANS: Attagene TRANS-FACTORIAL HepG2 Assay for M06 Transcription Factor (Internal Marker) (AID 2282983); details: HepG2 Attagene TRANS M06 internal marker reporter;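 further: reporter transcript level by RT-PCR then capillary electrophoresis fluorescence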
Summary of the method: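 HepG2 cells transiently transfected with multiplexed GAL4-UAS reporter transcription units; after 24 h compound exposure, reporter mRNA measured by RT-PCR, FAM-labelled primer extension, HpaI digestion and capillary electrophoresis. Gain-of-signal fitted versus DMSO baseline; background control readout.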

[18] = target: Estrogen-related receptor gamma (Homo sapiens) (UniProt P62508); experiment: ATG_ERRg_TRANS: Attagene TRANS-FACTORIAL HepG2 Assay for human Estrogen-Related Receptor gamma (ERRg) (AID 2282977); details: HepG2 Attagene TRANS reporter, ERRg transactivation;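 further: hits increase reporter signal over DMSO so potencies reflect activators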
Summary of the method: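 HepG2 cells transiently transfected with multiplexed GAL4-UAS reporter units driven by chimeric NR-Gal4 proteins; 24 h exposure. Reporter mRNA quantified by RT-PCR, fluorescent labelling, HpaI digestion and capillary electrophoresis; gain of signal vs DMSO.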

[19] = target: Steroid hormone receptor ERR1 (Homo sapiens) (UniProt P11474); experiment: ATG_ERRa_TRANS: Attagene TRANS-FACTORIAL HepG2 Assay for human Estrogen-Related Receptor alpha (ERRa) (AID 2282971); details: HepG2 Attagene TRANS reporter, ERRa transactivation
Summary of the method: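 HepG2 cells transiently transfected with multiplexed GAL4-UAS reporter units reading chimeric ERRa-Gal4 activity; 24 h compound exposure. Reporter mRNA measured by RT-PCR, 6-FAM labelling, HpaI digest and capillary electrophoresis; gain of signal fitted versus DMSO baseline.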

[20] = target: Nuclear receptor subfamily 1 group I member 3 (Homo sapiens) (UniProt Q14994); experiment: ATG_CAR_TRANS: Attagene TRANS-FACTORIAL HepG2 Assay for human Constitutive Androstane Receptor (CAR) (AID 2282969); details: HepG2 Attagene TRANS-FACTORIAL CAR reporter;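 further: activators raise reporter mRNA above DMSO so AC50 marks induction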
Summary of the method: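 HepG2 cells transiently transfected with GAL4-UAS reporter units; TRANS format reads activity of exogenous chimeric NR-Gal4 protein. After 24 h dosing, reporter mRNA quantified by RT-PCR, 6-FAM labelling and capillary electrophoresis; gain of signal fitted against DMSO.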

Measured: AC50

Cc1cccc(C)n1
inactive: [1] | [2] | [3] | [4] | [5] | [6] | [7] | [8] | [9] | [10] | [11]

CCN(CC)c1ccc(N=Nc2ccccc2)cc1
active: [3] 7.19 µM
not listed: [6] | [16] | [17] | [18] | [19] | [20]
inactive: all other assays above

Oc1ccc(C2(c3ccc(O)c(C4CCCCC4)c3)CCCCC2)cc1C1CCCCC1
active: [2] 17.9 µM | [3] 0.619 µM | [4] 6.08 µM | [11] 51.3 µM
inactive: [16] | [12] | [6] | [7] | [13] | [9] | [17] | [10]

C=CC(=O)OCC(F)(F)C(F)(F)C(F)(F)COC(=O)C=C
active: [3] 20.7 µM
not listed: [1] | [5] | [6] | [8] | [10] | [19] | [20]
inactive: all other assays above

NCC(F)(F)C(F)(F)C(F)(F)C(F)(F)C(F)(F)C(F)(F)C(F)(F)C(F)(F)F
inactive: [2] | [3] | [12] | [19] | [4] | [6] | [13] | [8] | [10] | [15] | [11]

CCC(=O)OC(C)c1ccccc1 (stereo not drawn)
not listed: [1] | [7] | [8] | [12] | [17] | [19]
inactive: all other assays above

CC1=CCC2C(=O)OC(=O)C2C1 (stereo not drawn)
inactive: [2] | [16] | [3] | [20] | [4] | [5] | [13] | [8] | [11]

OCCC(O)CO (stereo not drawn)
inactive: [2] | [16] | [3] | [12] | [4] | [5] | [6] | [13] | [11]

O=C(Cl)C(F)(F)C(F)(F)C(F)(F)C(F)(F)C(F)(F)C(F)(F)C(F)(F)F
inactive: [2] | [16] | [3] | [4] | [13] | [8] | [14] | [11]
active: [12] 53.1 µM | [15] 38.9 µM

CCN=c1cc2oc3cc(NCC)c(C)cc3c(-c3ccccc3C(=O)OCC)c-2cc1C
inactive: [2] | [3] | [7] | [13] | [10] | [11]
active: [4] 11.1 µM

O=C(O)C(F)(F)C(F)(F)C(F)(F)C(F)(F)C(F)(F)C(F)(F)C(F)F
active: [12] 41.4 µM
not listed: [1] | [5] | [7] | [9] | [18] | [19] | [20]
inactive: all other assays above
